From PubChem BioAssay AID602 (SRMLSC, 2007) come the findings set out here.

Among all 85,000 compounds or so, about 35 (0.04%) were called active.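 Rule for the calls: active = viability drop by adding the cancer drug above about 55%, with treated viability meeting a 40% cutoff (limit read from the data); inactive = the rest, inconclusive results apart.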 This excerpt belongs to a sample that is enriched for actives.

This test is described as follows: MRP1 drug-resistance reversers in H69AR cells – cell-based, doxorubicin co-treatment, primary screen (AID 602).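 For differential viability (reversal): larger differential means the compound sensitizes cells more to doxorubicin.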 The settings on record: CellTiter-Glo, 72 h, at 10 µM; for differential viability (reversal): stronger effect = higher value. (ATP-based viability assays read luminescence as a measure of living cells.)
Setting [1] is: H69AR cells + 2 uM doxorubicin, measured here: viability with 2 uM doxorubicin, stronger effect = lower value.
Setting [2] is: H69AR cells, measured here: cytotoxicity without doxorubicin.

The viability is a read-out of living cells in per cent, often relative to untreated cells. With `COc1ccc(Cl)cc1C(=O)NCc1cn(C)nc1C`, the differential viability (reversal) (H69AR cells + 2 uM doxorubicin) was 5.94% (inactive). Besides, the viability by setting is: under setting [1], 80.2%; under setting [2], 86.1%.
`CCOc1cc2[nH]c(=S)n(CCN3CCCCC3C)c(=O)c2cc1OCC` (centres undefined): under “H69AR cells + 2 uM doxorubicin”, the differential viability (reversal) is 3.92% (inactive). Further, the viability worked out at 78.5% under setting [1] and 82.5% under setting [2].
Regarding `Cc1nnc(SCC(=O)Nc2ncc3c(n2)CC(C)(C)CC3=O)s1`, for the setting “H69AR cells + 2 uM doxorubicin”, the differential viability (reversal) is 16.1% (inactive). In addition, the viability by setting is: under setting [1], 79.2%; under setting [2], 95.3%.
Take `CC(C)(CNC(=O)c1cc(=O)[nH]c2ccccc12)N1CCOCC1`: the differential viability (reversal) (H69AR cells + 2 uM doxorubicin) was 3.32% (inactive). Moreover, the viability under setting [1] stood at 97.6% and the viability under setting [2] is 101%.
Take `Cc1cc(NC(=O)CSc2nc(C(C)C)nc3sc4c(c23)CCC(C)C4)no1` (centres undefined): the differential viability (reversal) (H69AR cells + 2 uM doxorubicin) is -2.83% (inactive). In addition, the viability by setting is: under setting [1], 8.84%; under setting [2], 6.01%.
`Cc1ccc(-n2c(=O)c(C#N)cc3c(=O)n4ccccc4nc32)cc1C`: under “H69AR cells + 2 uM doxorubicin”, the differential viability (reversal) was -12.1% (inactive). Moreover, the viability is, setting by setting: under setting [1], 87.2%; under setting [2], 75.1%.
In the case of `C=CCc1ccc(OCCOc2cccc(/C=N/n3cnnc3)c2)c(OC)c1`, for the setting “H69AR cells + 2 uM doxorubicin”, the differential viability (reversal) is 9.09% (inactive). Also, the viability came to 71.3% under setting [1] and 80.3% under setting [2].
In the case of `CS(=O)(=O)N(CC(O)Cn1c2ccccc2c2ccccc21)c1cccc2ccccc12` (centres undefined), the differential viability (reversal) (H69AR cells + 2 uM doxorubicin) was -10.3% (inactive). The viability was found to be 12% under setting [1] and 1.71% under setting [2].
For `CCCOn1c(-n2nc(C)cc2C)nc2ccccc2c1=O`, the differential viability (reversal) (H69AR cells + 2 uM doxorubicin) is 4.29% (inactive). Further, the viability under setting [1] was determined as 89.5% and the viability under setting [2] amounted to 93.8%.
With `Cc1cccc2c(=O)n3c(nc12)CCCCC3`, under “H69AR cells + 2 uM doxorubicin”, the differential viability (reversal) is 7.51% (inactive). Moreover, the viability is, setting by setting: under setting [1], 83.8%; under setting [2], 91.3%.
For the molecule `COC(=O)C1=C(C(=O)OC)C2(OC1c1ccc(Br)cc1)C(=O)c1ccccc1C2=O` (centres undefined), the differential viability (reversal) (H69AR cells + 2 uM doxorubicin) was 12.1% (inactive). For the same molecule, the viability runs as follows: under setting [1], 94%; under setting [2], 106%.
`CCSc1ccccc1C(=O)NCc1ccc(OC)cc1`: the differential viability (reversal) (H69AR cells + 2 uM doxorubicin) was 7.76% (inactive). Moreover, the viability runs as follows: under setting [1], 84.9%; under setting [2], 92.6%.
With `Cc1nnc(NCCO)c2ccccc12`, the differential viability (reversal) (H69AR cells + 2 uM doxorubicin) was 7.47% (inactive). The viability by setting is: under setting [1], 82.3%; under setting [2], 89.8%.
For the molecule `CCCc1nc2sc3c(c2c(=O)n1NC(=O)CCCl)CCCC3`, under “H69AR cells + 2 uM doxorubicin”, the differential viability (reversal) was 11.4% (inactive). Moreover, the viability was determined as 24.6% under setting [1] and 36% under setting [2].
The matching figures for `COc1ccc(NC(=O)Nc2ccc3nc(C)c(C)nc3c2)cc1`: 5.42% (inactive), 85.3% and 90.7%.
In the case of `CC(C)NC(=O)CSc1ccccc1C(=O)NCc1ccc2c(c1)OCO2`, the differential viability (reversal) (H69AR cells + 2 uM doxorubicin) was 5% (inactive). Also, the viability is 91.7% under setting [1] and 96.7% under setting [2].
For the molecule `O=C(CCN1C(=O)c2ccccc2C1=O)Nc1cccc(F)c1`, under “H69AR cells + 2 uM doxorubicin”, the differential viability (reversal) is 0% (inactive). Besides, the viability runs as follows: under setting [1], 98.2%; under setting [2], 98.2%.
As for `CCCCC(C(=O)OCC(=O)c1ccc(OC)cc1)N1C(=O)c2ccccc2C1=O` (centres undefined), the differential viability (reversal) (H69AR cells + 2 uM doxorubicin) was -8.79% (inactive). The viability under setting [1] was 104% and the viability under setting [2] was found to be 95%.
Regarding `Cc1nnc(NC(=O)CCCOc2ccccc2)s1`, the differential viability (reversal) (H69AR cells + 2 uM doxorubicin) was 12.8% (inactive). For the same molecule, the viability worked out at 80.9% under setting [1] and 93.7% under setting [2].
On to `COC(=O)CCSc1cc([N+](=O)[O-])cc2c1c(C1OCCS1)nn2-c1ccccc1` (centres undefined), for which, where the note is “H69AR cells + 2 uM doxorubicin”, the differential viability (reversal) was -2.64% (inactive). For the same molecule, the viability is, setting by setting: under setting [1], 101%; under setting [2], 98.2%.
Regarding `COc1ccc(C2C(C#N)=C(/N=C/N3CCOCC3)OC3=C2C(=O)CC(C)(C)C3)cc1OC` (centres undefined), for the setting “H69AR cells + 2 uM doxorubicin”, the differential viability (reversal) is 12.9% (inactive). For the same molecule, the viability worked out at 83.8% under setting [1] and 96.7% under setting [2].
Taken in the same sequence, the figures for `O=C(Nc1ccc2oc(-c3ccc4ccccc4c3)nc2c1)c1cccs1` were -0.32% (inactive), 2.97% and 2.65%.
Turning to `O=C(CSc1nc2cccnc2n1Cc1ccccc1)N1CCc2ccccc21`, under “H69AR cells + 2 uM doxorubicin”, the differential viability (reversal) was 10.8% (inactive). In addition, the viability was 59.3% under setting [1] and 70.1% under setting [2].
On to `CCOc1cccc(C(=O)Nc2nnc(-c3cccs3)s2)c1`, for which, under “H69AR cells + 2 uM doxorubicin”, the differential viability (reversal) was -41.2% (inactive). Moreover, the viability amounted to 103% under setting [1] and 62.1% under setting [2].
`CC1(C)CCc2nc(SCc3ccccc3)c(C#N)cc2C1`: the differential viability (reversal) (H69AR cells + 2 uM doxorubicin) was 3.69% (inactive). For the same molecule, the viability is 77.7% under setting [1] and 81.4% under setting [2].
Take `CC(C)CCOc1ccc(C(=O)C[N+]2(C)CCOCC2)cc1`: under “H69AR cells + 2 uM doxorubicin”, the differential viability (reversal) was 16.9% (inactive). Moreover, the viability came out at 86% under setting [1] and 103% under setting [2].
For `COc1ccc(C(C#N)N2N=C(C)CC2(C)C)cc1` (centres undefined), where the note is “H69AR cells + 2 uM doxorubicin”, the differential viability (reversal) is 15.2% (inactive). The viability amounted to 89.1% under setting [1] and 104% under setting [2].
Taken in the same sequence, the figures for `CC(C)C(=O)NC(NC(=S)NC1CCS(=O)(=O)C1)C(Cl)(Cl)Cl` (centres undefined) were 6.22% (inactive), 95.7% and 102%.
With `O=C(CSc1nnc(-c2cccnc2)n1CCc1ccccc1)NCc1ccccc1`, the differential viability (reversal) (H69AR cells + 2 uM doxorubicin) is 20.9% (inactive). Besides, the viability under setting [1] was 68.7% and the viability under setting [2] was 89.6%.
The matching figures for `COc1ccc(/C(N)=N/OC(=O)Oc2ccccc2)cc1`: -10.6% (inactive), 93.2% and 82.6%.
Regarding `O=C(NCCOc1ccccc1)c1ccccc1`, the differential viability (reversal) (H69AR cells + 2 uM doxorubicin) was -3.69% (inactive). Besides, the viability runs as follows: under setting [1], 95.1%; under setting [2], 91.4%.
Take `Cc1[nH]n(-c2cccc(Cl)c2)c(=O)c1/C=N/n1c(C)nc2ccccc2c1=O`: where the note is “H69AR cells + 2 uM doxorubicin”, the differential viability (reversal) was -32.9% (inactive). The viability is 62% under setting [1] and 29.1% under setting [2].
Taken in the same sequence, the figures for `CCN(CC)S(=O)(=O)c1cc([N+](=O)[O-])ccc1NNC(=O)Nc1ccccc1` were 0.11% (inactive), 89.8% and 89.9%.
Turning to `Cc1cccn2c(=O)c(/C=C(\C#N)S(=O)(=O)c3ccc(Cl)cc3)c(N3CCC(C(N)=O)CC3)nc12`, the differential viability (reversal) (H69AR cells + 2 uM doxorubicin) was -6.85% (inactive). The viability under setting [1] was 89% and the viability under setting [2] was 82.2%.
`Cc1[nH]n(-c2ccc([N+](=O)[O-])cc2)c(=O)c1C=NCCN1CCN(C(=O)c2ccccc2F)CC1`: the differential viability (reversal) (H69AR cells + 2 uM doxorubicin) was -1.07% (inactive). The viability reads like this: under setting [1], 40.5%; under setting [2], 39.4%.
On to `O=c1cc(CN2CCN(c3cccc(Cl)c3)CC2)c2cc3c(cc2o1)CCCC3`, for which the differential viability (reversal) (H69AR cells + 2 uM doxorubicin) was 36.9% (inactive). The viability reads like this: under setting [1], 82.6%; under setting [2], 120%.
For `COc1cccc(N(CC(=O)NCCSc2ccccn2)S(C)(=O)=O)c1`, the differential viability (reversal) (H69AR cells + 2 uM doxorubicin) is 3.02% (inactive). Also, the viability by setting is: under setting [1], 92.5%; under setting [2], 95.5%.
`Cc1ccccc1N1CCN(CCCOc2ccc3c(C)cc(=O)oc3c2)CC1`: the differential viability (reversal) (H69AR cells + 2 uM doxorubicin) is -14.1% (inactive). Also, the viability is, setting by setting: under setting [1], 72.8%; under setting [2], 58.7%.
